Source: PubChem BioAssay (National Center for Advancing Translational Sciences (NCATS))
In the library only some 2.5% were active in any assay of this set; here they are far more common.
Pol beta inh: qHTS Assay for Inhibitors of DNA Polymerase Beta | AID 485314, 2010 | Pol beta primer extension/strand displacement, fluorescence kinetic | actives 1.3% (n = 340,000) | Potency, µM (highest dose often 114 µM), for the others: top-dose activity change, negative = inhibition, most hits filed as inhibitors; further: on the % scale 0 is the no-effect control and ±100 the full control effect
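Pol beta (10 nM) was preincubated with compound for 15 min at room temperature. The reaction was then started with 50 nM substrate and read immediately and after a further 10 min at room temperature.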
APE1 inh: qHTS Assay for Inhibitors of the Human Apurinic/apyrimidinic Endonuclease 1 (APE1); DNA repair nuclease/redox regulator APEX1 (Homo sapiens), P27695; recombinant APE1, TAMRA/BHQ-2 abasic DNA cleavage fluorescence; Potency, µM (titrated, usually from 65.8 µM), for the others: top-dose activity change, negative = inhibition, actives largely listed as inhibitors; actives 0.35% (n = 350,000); AID 2517, 2012;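 further: plate controls were vehicle for no effect and reference inhibitor for full effect; nearly all actives have a fitted effect of over 55% in size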
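APE1 at 0.75 nM final was preincubated with compound 15 min at room temperature, then 50 nM double-stranded THF abasic-site substrate (5'-TAMRA/3'-BHQ-2) was added. Fluorescence (ex 525/em 598 nm) was read kinetically; third-minus-first read gave activity.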
L3MBTL1 block: qHTS Assay for the Inhibitors of L3MBTL1. AID 485360, 2010. actives 0.66% (n = 230,000). AlphaScreen L3MBTL1–H3K9me1 peptide binding. Potency, µM (doses to about 57.1 µM), without a hit: at the top dose activity, negative = inhibition, hits mostly inhibitors. Lethal(3)malignant brain tumor-like protein 1 (Homo sapiens), Q9Y468; further: on the % scale 0 is the no-effect control and ±100 the full control effect; nearly all actives have a fitted effect of over 60% in size
Target sequence (Q9Y468 whole entry, looked up): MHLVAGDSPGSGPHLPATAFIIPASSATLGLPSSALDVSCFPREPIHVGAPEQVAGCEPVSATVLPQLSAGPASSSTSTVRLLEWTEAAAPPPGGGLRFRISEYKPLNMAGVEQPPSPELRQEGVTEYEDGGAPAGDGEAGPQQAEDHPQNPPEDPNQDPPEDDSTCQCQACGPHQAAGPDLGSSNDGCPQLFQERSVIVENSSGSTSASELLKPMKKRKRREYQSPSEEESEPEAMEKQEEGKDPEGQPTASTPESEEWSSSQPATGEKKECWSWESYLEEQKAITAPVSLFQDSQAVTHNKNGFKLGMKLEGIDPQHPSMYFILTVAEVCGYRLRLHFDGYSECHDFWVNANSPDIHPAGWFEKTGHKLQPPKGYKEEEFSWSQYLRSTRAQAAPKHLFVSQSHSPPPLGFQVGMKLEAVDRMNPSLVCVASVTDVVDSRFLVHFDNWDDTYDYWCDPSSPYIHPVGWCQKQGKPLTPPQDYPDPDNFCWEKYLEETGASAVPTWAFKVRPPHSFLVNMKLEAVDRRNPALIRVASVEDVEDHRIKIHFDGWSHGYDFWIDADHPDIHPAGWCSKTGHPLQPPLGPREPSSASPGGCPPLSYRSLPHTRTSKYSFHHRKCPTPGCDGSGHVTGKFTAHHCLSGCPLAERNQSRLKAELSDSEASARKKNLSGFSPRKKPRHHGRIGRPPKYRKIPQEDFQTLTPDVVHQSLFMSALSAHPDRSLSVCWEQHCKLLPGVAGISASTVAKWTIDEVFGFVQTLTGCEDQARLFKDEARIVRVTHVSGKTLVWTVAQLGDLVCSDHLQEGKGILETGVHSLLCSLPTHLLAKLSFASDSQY
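AlphaScreen proximity signal between nickel-chelate acceptor and streptavidin donor beads (final 10 ug/mL) reports binding of 50 nM L3MBTL1 to 75 nM biotin-H3 K9me1 peptide; complex incubated with compounds 30 min at room temperature; cefsulodin titration as control.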
Pol kappa inh-1: qHTS for Inhibitors of Polymerase Kappa; actives 0.53% (n = 400,000); DNA polymerase kappa (Homo sapiens), Q9UBT6; purified Pol kappa, fluorescent DNA synthesis assay, 10 min; AID 588579, 2011; Potency, µM (doses to about 107 µM), for the others: at the highest dose activity, negative = inhibition, actives largely listed as inhibitors; further: on the % scale 0 is the no-effect control and ±100 the full control effect
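Readout: fluorescence, taken kinetically at 0 and 10 min. Conditions: 10 nM Pol kappa, 15 min RT compound preincubation, 50 nM substrate final. Controls: enzyme-free buffer wells.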
Pol eta inh-1: qHTS for Inhibitors of Polymerase Eta. DNA polymerase eta (Homo sapiens), Q9Y253. recombinant Pol eta, fluorescent DNA replication assay. Potency, µM (highest dose often 114 µM), without a hit: at the highest dose activity change, negative = inhibition, usual class: inhibitors. actives 1.2% (n = 390,000). AID 588591, 2011; further: on the % scale 0 is the no-effect control and ±100 the full control effect
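Fluorescent replication assay: 50 nM final substrate added after a 15 min room-temperature compound preincubation with 10 nM enzyme. Signal taken at 0 min and again at 10 min.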
Pol iota inh: qHTS for Inhibitors of Polymerase Iota; AID 588590, 2011; Potency, µM (series often up to 115 µM), without a hit: top-dose activity, negative = inhibition, actives largely listed as inhibitors; Pol iota fluorescent replication assay, 10 min; actives 1% (n = 390,000)
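Pol iota at 10 nM preincubated 15 min with compounds at room temperature; reaction started with fluorescent substrate, 50 nM final. Fluorescence read kinetically at 0 and 10 min; buffer-only wells as negative control.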
PGK validate: qHTS for inhibitors of Phosphogylcerate Kinase: Hit Validation Screen; TbPGK coupled GAPDH assay, Kinase-Glo luminescence; shares compounds with Pol kappa inh-1; Potency, µM (top dose mostly 57.5 µM), inactives show at the highest dose activity change, negative = inhibition, hits mostly inhibitors; actives 79% (n = 500); further: on the % scale 0 is the no-effect control and ±100 the full control effect; nearly all actives have a fitted effect of over 65% in size
Pol iota confirm: qHTS for Inhibitors of Polymerase Iota: Confirmatory Assay for Cherry-picked Compounds; shares compounds with Pol kappa inh-1; Pol iota primer extension, TAMRA/BHQ fluorescence; Potency, µM, usual class: inhibitors; actives 77% (n = 1,500); AID 720496, 2013
Pol kappa inh-2: qHTS for Inhibitors of Polymerase Kappa: Confirmatory Assay for Cherry-picked Compounds | shares compounds with Pol eta inh-1 | purified Pol-kappa, fluorescent strand-displacement substrate | Potency, µM, actives largely listed as inhibitors | actives 76% (n = 920) | AID 720501, 2013
Pol eta inh-2: qHTS for Inhibitors of Polymerase Eta: Confirmatory Assay for Cherry-picked Compounds; Pol eta primer extension, TAMRA/BHQ fluorescence, 10 min; shares compounds with Pol eta inh-1; actives 64% (n = 2,600); Potency, µM, usual class: inhibitors
The depositor's hits bear a star; u = inconclusive; x = no result given; ! = repeats disagree; [ ] = remark or other dose. The call rests on the fitted dose curve; in most records, active means well fitted curve in the direction sought with a large enough effect; inconclusive means small, poorly fitted or top-dose-only effect, or another doubt; inactive means no such curve, though single readings can be large; an effect the other way counts as inactive or inconclusive. Potency means the concentration at half of the fitted maximal effect.

SMILES	Pol beta inh	APE1 inh	L3MBTL1 block	Pol kappa inh-1	Pol eta inh-1	Pol iota inh	Pol iota confirm	Pol eta inh-2	others
Cc1cccc(NC(=O)CN2C(=O)N/C(=C/c3cc(C)n(C)c3C)C2=O)c1	-25%	8%	-37%	3%	-12%	121%	x	x
Cc1ccc2nc(/C(C#N)=C/c3ccc(-c4cccc(Cl)c4)o3)[nH]c2c1	u	x	x	50µM*	89µM*	79µM*	19*	67*	Pol kappa inh-2=19*
O=C(O)CCc1ccc(-c2ccc(Br)cc2)n1-c1ccc(O)cc1	2%	0%	x	-2%	-7%	u	x	x
O=C(O)c1ccc(NS(=O)(=O)c2ccc3c(c2)C2C=CCC2C(c2ccccc2F)N3)cc1 (stereo not drawn)	u	u	7.9µM*	35µM*	10µM*	u	38*	19*
CCS(=O)(=O)C1=NN2C(=N)/C(=C\c3ccc(SCc4ccco4)o3)C(=O)N=C2S1	11µM*	u	32µM*	28µM*	4.5µM*	u	38*	17*
CC(C)CN(C)c1ccc(/C=C2\C=Cc3ccccc32)cc1	x	x	x	1%	x	10%	x	x
Cc1ccc2c(C)ccnc2c1	x	x	x	-14%	x	23%	x	x
CN(C)c1ccc(/C=C/c2nccc3ccccc23)cc1	x	x	x	-14%	x	21%	x	x
O=C(N/N=C/c1coc2ccccc2c1=O)c1cc(Br)c(O)c(Br)c1	-13%	12%	x	-12%	u	-7%	x	u
Cc1ccc(C(=O)O/N=C(\N)c2nonc2N)cc1	1%	2%	u	-1%	-20%	142%	x	x	PGK validate=23µM*
Cc1ccc(N=Nc2ccc(O)c3ncccc23)cc1C	2%	-1%	x	-3%	-11%	8%	x	x
COc1ccc2o/c(=N/NC(=S)Nc3ccccc3)c(C(N)=O)cc2c1	u	-3%	-2%	x	x	x	x	x
Oc1ccc(Cl)cc1N=Nc1ccccc1	114%	7%	u	-2%	-16%	26%	x	x
NS(=O)(=O)c1ccc(CCNC(=O)CCS(=O)(=O)c2ccc(Br)cc2)cc1	28µM*	-39%	x	-2%	20µM*	2%	38*	43*
CN1/C(=C\C=C2/SC(=S)N(CC(=O)O)C2=O)C(C)(C)c2ccccc21	40µM*	25µM*	-24%	u	45µM*	x	38*	34*	Pol kappa inh-2=34*
O=C(c1cc(-c2ccc(Br)cc2)nc2ccccc12)N1CCC1	x	0%	-6%	-9%	0%	33%	x	x
COc1ccc(OC)c([N+](=O)[O-])c1C(N)=O	6.3µM*	u	u	u	50µM*	18µM*	21*	30*
O=Nc1ccc(Nc2ccccc2)cc1	x	-2%	x	x	x	x	x	x
Cc1csc(NC(=O)c2cn3ccccc3n2)n1	u	3%	0%	-10%	-5%	9%	x	x	PGK validate=18µM*
COc1ccc(CNC(=O)CCC2N=C3c4ccccc4N=C(SCC(=O)NCCc4ccc(OC)c(OC)c4)N3C2=O)cc1 (stereo not drawn)	-18%	x	x	-8%[60.1 µM]	-1%	-4%	x	x
COCCN1C(=O)C(=O)/C(=C(/O)c2cccc(OC)c2)C1c1ccco1 (stereo not drawn)	32µM*	u	u	u	10µM*	u	u	60*
O=C(O)c1cccc(N2C(=O)/C(=C/c3ccc(SCc4ccc(Cl)cc4)o3)SC2=S)c1	3.2µM*	10µM*	3.5µM*	79µM*	7.9µM*	u	34*	19*	PGK validate=33µM*;Pol kappa inh-2=3.4*
COc1ccc(-c2nn3c(-c4cc(-c5ccccc5)n[nH]4)nnc3s2)cc1	x	x	x	2%	x	-10%	x	x
O=C(O)c1ccccc1NS(=O)(=O)c1ccc(N/N=C/c2cccc(O)c2O)c([N+](=O)[O-])c1	x	x	x	28µM*	3.2µM*	10µM*	34*	30*	PGK validate=12µM*
CCCCn1c(=NC(=O)C(C)(C)Oc2ccc(Cl)cc2)c(C(=O)OCC)cc2c(=O)n3ccccc3nc21	16%	x	x	9%	u	2%	x	x
COc1ccccc1NC(=O)c1cnc(SCC(=O)NCC2CCCO2)n(C)c1=O (stereo not drawn)	x	13%	10%	-15%	40µM*	22µM*	u	85*
COc1ccc2c(c1)O[C@H](c1ccc3c(c1)OCO3)[C@@H](OC(=O)Nc1ccc(C)c(Br)c1)C2=O	x	-1%	x	x	x	x	x	x
N#CC(C#N)=C1C=C2C=C(N3CCCCCC3)CCC2CC1 (stereo not drawn)	40µM*	u	-19%	u	50µM*	45µM*	42*	17*
